Results: PubChem BioAssay (NCATS)
Results filed as inconclusive are left out. Calls of active or inactive are those of the source. Unless noted, the call rests on the fitted dose curve.

Assays:
[1] = qHTS for Inhibitors of the Functional Ribonucleoprotein Complex (vRNP) of Lassa (LASV) Arenavirus: Viability assay - alamar blue signal for LASV Primary Screen (AID 1347083; calls by dose curve; tested in HEK293 reporter line; further: nearly all actives have a fitted effect of over 80% in size; further: potency means the concentration at half of the fitted maximal effect)
[2] = qHTS for Inhibitors of the Functional Ribonucleoprotein Complex (vRNP) of Lymphocytic Choriomeningitis Arenaviruses (LCMV): Viability assay - alamar blue signal for LCMV Primary Screen (AID 1347085; calls by dose curve; tested in HEK293 reporter line; further: nearly all actives have a fitted effect of over 80% in size; further: potency means the concentration at half of the fitted maximal effect)
[3] = Cytotoxicity counterscreen for inhibitors of SARS-CoV-2 cell entry (AID 1645845); further: nearly all actives have a fitted effect of over 50% in size
How it was run: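 HEK293-ACE2 cells (Expi293F stably expressing human ACE2) seeded overnight, then compound for 1 h plus 48 h at 37C. Viability as ATP content by luminescence; normalized to wells with cells and media-only wells.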

[4] = Primary qHTS to identify inhibitors of SARS-CoV-2 cell entry (AID 1645846); details: activity change, negative = inhibition: at 57.1 µM (top of the series) unless noted; further: nearly all actives have a fitted effect of over 45% in size; further: potency means the concentration at half of the fitted maximal effect
How it was run: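 HEK293-ACE2 (Expi293F, stable hACE2), 1500 cells/well, o/n 37C; cpd 23 nL pin, 1 h; MLV-PP w/ SARS-CoV-2-S (Wuhan-Hu-1, Δ19 C-term); 48 h 37C; Bright-Glo luminescence; normalized vs S-PP and bald PP.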

[5] = target: Peroxisome proliferator-activated receptor delta (Homo sapiens) (UniProt Q03181); experiment: qHTS assay for small molecule agonists of peroxisome proliferator-activated receptor delta signaling (AID 588534);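 further: 0% = DMSO basal wells and 100% = positive control agonist at 10 µM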
Peroxisome proliferator-activated receptor delta (Homo sapiens), sequence (Q03181 whole entry, looked up): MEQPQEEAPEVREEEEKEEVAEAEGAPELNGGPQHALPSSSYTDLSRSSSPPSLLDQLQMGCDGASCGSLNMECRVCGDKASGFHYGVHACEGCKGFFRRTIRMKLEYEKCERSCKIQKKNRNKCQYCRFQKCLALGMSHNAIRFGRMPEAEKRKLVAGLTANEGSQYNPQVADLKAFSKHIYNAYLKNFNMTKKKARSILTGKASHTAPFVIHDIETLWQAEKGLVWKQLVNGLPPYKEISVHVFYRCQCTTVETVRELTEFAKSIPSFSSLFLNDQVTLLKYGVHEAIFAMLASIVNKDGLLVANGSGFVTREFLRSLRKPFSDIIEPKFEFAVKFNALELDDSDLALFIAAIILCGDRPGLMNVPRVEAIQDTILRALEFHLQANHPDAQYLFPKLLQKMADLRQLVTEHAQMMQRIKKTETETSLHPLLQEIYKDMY
How it was run: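 Cell-based beta-lactamase reporter assay run in agonist mode: cells seeded and incubated 5 hrs at 37 C, compounds added and incubated 18 hrs at 37 C. CCF4 dye fluorescence read after 2 hrs at RT; EC50 and efficacy from Hill fits.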

[6] = qHTS profiling of the MIPE4 collection as inhibitors of Plasmodium falciparum (3D7) proliferation (AID 743344; call rule not given here;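 further: scaled between DMSO vehicle wells and 0.29 µM artemisinin as full inhibition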); details: P. falciparum 3D7 in erythrocytes, SYBR Green DNA fluorescence, 72 h; at 28.5 µM (top of the series) unless noted
How it was run: (§1)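 Erythrocytes infected with P. falciparum (0.3% parasitemia, 2.5% hematocrit) incubated with compounds 72 h at 37 C, 5% CO2. Lysis with saponin/Triton buffer containing SYBR Green I, overnight at room temperature in the dark; DNA fluorescence (485/535 nm) normalised to 0.29 uM artemisinin and DMSO.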

[7] = qHTS profiling of the MIPE4 collection as inhibitors of Plasmodium falciparum (DD2) proliferation (Rep 2) (AID 743346; call rule not given here); details: P. falciparum Dd2 in erythrocytes, SYBR Green DNA, 72 h; at 28.5 µM (top of the series) unless noted
How it was run: as §1

[8] = qHTS profiling of the MIPE4 collection as inhibitors of Plasmodium falciparum (HB3) proliferation (AID 743347; call rule not given here;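 further: plate controls were DMSO vehicle wells for no effect and artemisinin wells for full effect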); details: P. falciparum HB3 in erythrocytes, SYBR Green DNA, 72 h; at 28.5 µM (top of the series) unless noted
How it was run: as §1

[9] = qHTS profiling of the MIPE4 collection as inhibitors of Plasmodium falciparum (DD2) proliferation (AID 743345; call rule not given here); details: P. falciparum Dd2 in erythrocytes, SYBR Green DNA, 72 h; at 28.5 µM (top of the series) unless noted
How it was run: as §1

[10] = Confirmatory qHTS for VERO E6 Cytotoxicity Assay: Counterscreen for SARS-CoV-2 CPE Assay (AID 1508605); further: potency means the concentration at half of the fitted maximal effect; nearly all actives have a fitted effect of over 60% in size
[11] = Confirmatory qHTS for activators (rescue) of SARS-CoV-2 Cytopathic Effect (CPE) (AID 1508606); further: 0% is about no effect; nearly all actives have a fitted effect of over 70% in size
[12] = Primary qHTS for inhibitors of SARS-S pseudo-typed particle cell entry (AID 1479145); further: nearly all actives have a fitted effect of over 45% in size
[13] = Primary qHTS for Huh7 cytotoxicity: counterscreen for inhibitors of MERS-S pseudotyped particle cell entry (AID 1479147); details: outcome: dose series up to 57.1 µM unless noted
[14] = Primary qHTS for inhibitors of MERS-S pseudo-typed particle cell entry (AID 1479149); further: nearly all actives have a fitted effect of over 60% in size
[15] = Primary qHTS for Vero E6 cytotoxicity: counterscreen for inhibitors of SARS-S pseudo-typed particle cell entry (AID 1479150); details: outcome: dose series up to 57.1 µM unless noted
[16] = Inducers of the Endoplasmic Reticulum Stress Response (ERSR) in human glioma: Validation (AID 504836; active means well fitted curve in the direction sought with a large enough effect; further: 0% is about no effect)
How it was run: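 Stably transfected U87-MG glioma cells carrying a GRP78-based luciferase sensor; 16 h compound incubation. Luminescence end-point read 10 min after Bright-Glo addition at room temperature.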

With `Cc1cc(C(=O)NOCCO)c(Nc2ccc(I)cc2F)n(C)c1=O` the Potency [1] was 6.85 µM (active), the Potency [2] was 0.863 µM (active) and the Potency [3] was “inactive”. For the same molecule, the activity change, negative = inhibition [4] was -17.4%.

With `NC(N)=NC(N)=NCCc1ccccc1` the Potency [5] was “inactive”, the Potency [1] was “inactive” and the Potency [2] was “inactive”. The Potency [3] was “inactive” and the activity change, negative = inhibition [4] was -16.7%.

With `Cc1cnc(NC(=O)Nc2cc(Br)c(C)cc2OC[C@@H]2CNCCO2)cn1` the Potency [1] was 2.43 µM (active), the Potency [2] was 10.9 µM (active) and the Potency [4] was 10 µM (active).

With `NC(=O)c1ncn([C@@H]2O[C@H](CO)[C@@H](O)[C@@H]2O)n1` the parasite growth, % of DMSO control [6] was 91.7%, the parasite growth, % of control (lower = inhibition) [7] was 53.8% and the growth, % of control [8] was 53.5%. For the same molecule, the Potency [1] was “inactive” and the Potency [2] was “inactive”.

With `COc1cc(C(=O)NC2CCN(C)CC2)ccc1Nc1ncc2c(n1)N(C1CCCC1)CCC(=O)N2C(C)C` the Potency [1] was 27.3 µM (active), the Potency [2] was 15.3 µM (active) and the Potency [4] was 31.6 µM (active).

For `COc1cc2ncnc(Nc3cc(Br)c(O)c(Br)c3)c2cc1OC`, the Potency [1] was 0.611 µM (active), the Potency [2] was 0.0544 µM (active) and the Potency [3] was “inactive”. For the same molecule, the activity change, negative = inhibition [4] was -28.4%.

With `CC[C@H](CC[C@@H](C)[C@H]1CC[C@H]2[C@@H]3CC=C4C[C@@H](O)CC[C@]4(C)[C@@H]3CC[C@]12C)C(C)C` the parasite growth, % of DMSO control [6] was 94%, the parasite growth remaining, % of DMSO control (lower = more inhibition) [9] was 101% and the parasite growth, % of control (lower = inhibition) [7] was 179%. The Potency [1] was 8.63 µM (active) and the Potency [2] was 2.43 µM (active).

With `c1cncc(CN2CCC(n3ncc4c(N5CCOCC5)nc(-c5ccc6[nH]ccc6c5)nc43)CC2)c1` the Potency [1] was 1.22 µM (active), the Potency [2] was 2.43 µM (active) and the Potency [10] was 2.51 µM (active). The Potency [11] was “inactive”.

With `C[C@H](NCc1ccc(OCc2cccc(F)c2)cc1)C(N)=O` the Potency [1] was 21.7 µM (active), the Potency [2] was 38.5 µM (active) and the Potency [12] was “inactive”. For the same molecule, the outcome [13] was “inactive”, the Potency [14] was “inactive” and the outcome [15] was “inactive”. For the same molecule, the Potency [3] was “inactive” and the Potency [4] was “inactive”.

With `COc1cc(/C=C(\C#N)C(=O)Nc2nnc(C(F)(F)F)s2)ccc1OCc1ccc(C(F)(F)F)cc1C(F)(F)F` the outcome [16] was “inactive”, the Potency [1] was “inactive” and the Potency [2] was “inactive”. The Potency [3] was “inactive” and the Potency [4] was “inactive”.

In the case of `Cc1nc2c([nH]1)CCN(C(=O)c1ccc(NC(=O)c3ccccc3-c3ccccc3)cc1)c1ccccc1-2`, the Potency [1] is reported as “inactive”, the Potency [2] is reported as “inactive” and the outcome [13] is reported as “inactive”. The outcome [15] was “inactive” and the Potency [3] was “inactive”.

With `CNC(=O)c1ccccc1Nc1nc(Nc2ccc(N3CCOCC3)cc2OC)ncc1Cl` the Potency [1] was 4.85 µM (active), the Potency [2] was 2.73 µM (active) and the Potency [3] was “inactive”.
